Assay results taken from PubChem BioAssay AID1159580 (chemical genetic matrix, 2015).
Hit rate of the full screen: of about 5,500 compounds, about 2,000 (36%) were called active. Not shown: some 18% with an inconclusive outcome. Cut-off read from the data, not from the text of the source: active = normalized growth mostly below about 0.91 (no sharp cut-off); inconclusive = no clear call, values can overlap the other calls; inactive = mostly above about 0.92. Some of the results follow.

Assay: chemical genetic growth profiling, strain panel (AID 1159580);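 note: tested at 20 µM; growth read once vehicle control cultures reached saturation at 30 °C; 1 = growth at the plate median or of vehicle wells; lower values mean less growth of the strain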
Conditions: S. cerevisiae deletion strains, growth OD

Measured: normalized growth

Cc1ccc(-c2nc(NS(=O)(=O)c3cccc4nonc34)sc2C)cc1Cl
inactive: locus YAR019C, strain CDC15, hits give low values 0.965 | locus YBL105C, strain PKC1, hits give low values 0.972 | locus YBR135W, strain CKS1, hits give low values 0.967 | locus YBR136W, strain MEC1, hits give low values 0.973 | locus YBR160W, strain CDC28, hits give low values 0.959 | locus YDL017W, strain CDC7, hits give low values 0.97 | locus YDL028C, strain MPS1, hits give low values 0.976 | locus YDL101C, strain DUN1, hits give low values 0.962 | locus YDL108W, strain KIN28, hits give low values 0.975 | locus YDL132W, strain cdc53, hits give low values 0.964 | locus YDL214C, strain PRR2, hits give low values 0.984 | locus YDR052C, strain DBF4, hits give low values 0.972 | locus YDR054C, strain cdc34, hits give low values 0.961 | locus YDR226W, strain ADK1, hits give low values 0.97 | locus YDR477W, strain SNF1, hits give low values 0.975 | locus YER123W, strain YCK3, hits give low values 1 | locus YER133W, strain GLC7, hits give low values 0.994 | locus YFL009W, strain cdc4, hits give low values 0.972 | locus YFL029C, strain CAK1, hits give low values 0.946 | locus YFR003C, strain YPI1, hits give low values 0.965 | locus YFR019W, strain FAB1, hits give low values 0.997 | locus YFR028C, strain CDC14, hits give low values 0.964 | locus YGR040W, strain KSS1, hits give low values 0.962 | locus YGR052W, strain FMP48, hits give low values 1.07 | locus YGR092W, strain DBF2, hits give low values 0.991 | locus YHR030C, strain SLT2, hits give low values 1.06 | locus YHR079C, strain IRE1, hits give low values 1.07 | locus YHR082C, strain KSP1, hits give low values 1.09 | locus YHR205W, strain SCH9, hits give low values 0.981 | locus YIL147C, strain SLN1, hits give low values 0.972 | locus YJL095W, strain BCK1, hits give low values 1.06 | locus YJL128C, strain PBS2, hits give low values 0.975 | locus YJL157C, strain FAR1, hits give low values 0.999 | locus YJR016C, strain ILV3, hits give low values 0.972 | locus YJR066W, strain TOR1 (second series), hits give low values 0.985 | locus YJR066W, strain TOR1, hits give low values 1.1 | locus YKL048C, strain ELM1, hits give low values 0.981 | locus YKL067W, strain YNK1, hits give low values 1 | locus YKL101W, strain HSL1, hits give low values 0.967 | locus YKL193C, strain SDS22, hits give low values 0.968 | locus YKL203C, strain TOR2, hits give low values 1.04 | locus YLR113W, strain HOG1, hits give low values 0.963 | locus YLR133W, strain CKI1, hits give low values 0.978 | locus YLR403W, strain SFP1, hits give low values 0.985 | locus YML070W, strain DAK1, hits give low values 0.987 | locus YMR001C, strain CDC5, hits give low values 0.967 | locus YMR205C, strain PFK2 (second series), hits give low values 0.981 | locus YMR277W, strain FCP1, hits give low values 0.975 | locus YNL006W, strain LST8, hits give low values 0.967 | locus YNL020C, strain ARK1, hits give low values 0.978 | locus YNL161W, strain CBK1, hits give low values 0.959 | locus YNL183C, strain NPR1, hits give low values 1.01 | locus YNL207W, strain RIO2, hits give low values 0.953 | locus YNL222W, strain SSU72, hits give low values 0.947 | locus YNL307C, strain MCK1 (second series), hits give low values 0.984 | locus YOL078W, strain AVO1, hits give low values 0.951 | locus YOL136C, strain PFK27, hits give low values 0.999 | locus YOR061W, strain CKA2, hits give low values 0.988 | locus YOR119C, strain RIO1, hits give low values 1.03 | locus YOR231W, strain MKK1, hits give low values 1.01 | locus YOR329C, strain SCD5, hits give low values 0.973 | locus YPL031C, strain PHO85, hits give low values 0.993 | locus YPL153C, strain RAD53, hits give low values 0.992 | locus YPL204W, strain HRR25, hits give low values 0.991 | locus YPL209C, strain IPL1, hits give low values 0.951 | locus YPL256C, strain CLN2, hits give low values 1.01 | locus YPR025C, strain CCL1, hits give low values 0.97 | locus YPR106W, strain ISR1, hits give low values 0.963 | locus YPR111W, strain DBF20, hits give low values 0.953 | strain NNK1, hits give low values 0.971 | strain TSCII, hits give low values 0.956
